The values that follow come from PubChem BioAssay (Tox21).

The nature of assay [1]: A CellTox Green Cytotoxicity Assay to monitor cytotoxicity in HepG2 cells - 0 hour (AID 1224882). Further: nearly all actives have a fitted effect of over 35% in size. The procedure, abridged:
(§1)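 Real-time, homogeneous cytotoxicity readout: dead-cell DNA staining by CellTox Green in HepG2 monolayers, fluorescence measured at timed intervals up to 40 h of continuous compound exposure.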

Assay [2] can be described thus: A CellTox Green Cytotoxicity Assay to monitor cytotoxicity in HepG2 cells - 32 hour (AID 1224883). Further: nearly all actives have a fitted effect of over 50% in size. Further: potency means the concentration at half of the fitted maximal effect. The method in brief:
as §1

The nature of assay [3]: A CellTox Green Cytotoxicity Assay to monitor cytotoxicity in HEK293 cells - 8 hour (AID 1224884). Further: nearly all actives have a fitted effect of over 35% in size. Further: potency means the concentration at half of the fitted maximal effect. The method in brief: (§2)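 Cytotoxicity was tracked continuously in HEK293 cells by a DNA-binding dye excluded from viable cells. Compounds were transferred in DMSO 5 h after seeding; fluorescence was recorded at intervals up to 40 h.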
The nature of assay [4]: qHTS RealTime-Glo MT Cell Viability Assay in HepG2 cells - 16 hour (AID 1224885). Further: nearly all actives have a fitted effect of over 50% in size. Further: potency means the concentration at half of the fitted maximal effect. The procedure, abridged: (§3)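 Cells + NanoLuc/prosubstrate dispensed (600 cells/well) → 5 h at 37 C/5% CO2 → compounds in DMSO transferred → 40 h incubation at 37 C, luminescence read at 0, 8, 16, 24, 32, 40 h.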
The nature of assay [5]: qHTS RealTime-Glo MT Cell Viability Assay in HEK293 cells - 24 hour (AID 1224886). Further: nearly all actives have a fitted effect of over 50% in size. Further: potency means the concentration at half of the fitted maximal effect. On activity change, negative = cytotoxicity: top concentration of the series differs between compounds. The procedure, abridged: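 Tox21 10K qHTS, HEK293, 600 cells/well, RealTime-Glo reagent co-dispensed with cells; 5 h preincubation, compound by pintool, 37 C, luminescence at 0–40 h.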
The nature of assay [6]: qHTS RealTime-Glo MT Cell Viability Assay in HEK293 cells - 8 hour (AID 1224887). Further: nearly all actives have a fitted effect of over 50% in size. Further: potency means the concentration at half of the fitted maximal effect. On activity change, negative = cytotoxicity: top concentration of the series differs between compounds. The method in brief: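 Nonlytic bioluminescent viability monitoring. HEK293 at 600 cells/well with reagent; 5 h settle; compound transfer by pintool; plates held at 37 C and read at set time points.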
The nature of assay [7]: A CellTox Green Cytotoxicity Assay to monitor cytotoxicity in HEK293 cells - 16 hour (AID 1224888). Further: nearly all actives have a fitted effect of over 35% in size. Further: potency means the concentration at half of the fitted maximal effect. The method in brief:
as §2

Assay [8] in a line: A CellTox Green Cytotoxicity Assay to monitor cytotoxicity in HepG2 cells - 8 hour (AID 1224890). Further: nearly all actives have a fitted effect of over 45% in size. Further: potency means the concentration at half of the fitted maximal effect. The procedure, abridged: as §1
Assay [9] is described as follows: qHTS assay to identify small molecule antagonists of the estrogen receptor alpha (ER-alpha) signaling pathway using the BG1 cell line in the presence of 0.1 nM 17-beta-estradiol - cell viability counter screen (AID 1259241). Further: nearly all actives have a fitted effect of over 40% in size. The method in brief:
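In this screen, hormone-deprived VM7Luc4E2 cells were seeded at 4,000 per well, dosed with compound and 0.1 nM estradiol final, and incubated 22 hr at 37C and 5% CO2; fluorogenic live-cell protease signal reported viability.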

The nature of assay [10]: qHTS assay to identify small molecule antagonists of the androgen receptor (AR) signaling pathway using the MDA cell line in the presence of 0.5 nM R1881 - cell viability counter screen (AID 1259242). Further: nearly all actives have a fitted effect of over 45% in size. The method in brief:
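Cytotoxicity toward MDA-kb2 cells is measured by CellTiter-Fluor live-cell protease fluorescence after 16 hr compound exposure at 37C in the presence of 0.5 nM R1881 stimulator.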

Assay [11] in a line: qHTS assay to identify small molecule HDAC inhibitors (AID 1259364). Further: top concentration of the series differs between compounds; nearly all actives have a fitted effect of over 45% in size. The procedure, abridged:
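Homogeneous cell-based luminescent assay of endogenous class I/II HDAC activity; HCT-116 cells, 2 h compound exposure, 30 min HDAC-Glo development at RT.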

Assay [12] can be described thus: qHTS assay to identify small molecule HDAC inhibitors - cell viability counter screen (AID 1259365). The procedure, abridged:
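Measured quantity is CellTiter-Glo luminescence from wild-type HCT-116 cells after compound incubation of 2hr at 37C, 5% CO2; reagent developed 30min at room temperature.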

Assay [13] can be described thus: qHTS assay to identify small molecule agonists of the sonic hedgehog signaling (Shh) pathway - cell viability counter screen (AID 1259366). Further: nearly all actives have a fitted effect of over 50% in size. The method in brief: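 In quantitative high-throughput format, 3T3 Gli1-Luc cells were exposed to compounds for 24hr and multiplexed for viability using CellTiter-Fluor, incubated 1hr at 37C before the fluorescence read.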
Assay [14] in a line: qHTS assay to identify small molecule antagonists of the sonic hedgehog signaling (Shh) pathway - cell viability counter screen (AID 1259367). Further: nearly all actives have a fitted effect of over 55% in size. The procedure, abridged:
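After a 4 hr settling period, 3T3 Gli1-Luc cells were treated with DMSO-dissolved chemicals and conditioned medium, kept 24 hr at 37C in 5% CO2, and assayed for viability by CellTiter-Fluor fluorescence following 1 hr reagent incubation.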

Assay [15] can be described thus: qHTS assay to identify small molecule agonists of the sonic hedgehog signaling (Shh) pathway (AID 1259368; calls by dose curve;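 further: NIH/3T3-derived 3T3Gli1-Luc cells carrying a stable Gli1-driven firefly luciferase reporter; series mostly up to about 92 µM; nearly all actives have a fitted effect of over 15% in size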). The procedure, abridged:
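Steps: seed 3T3 Gli1-Luc cells, incubate 4 hr at 37 C, pin-transfer compounds in DMSO alongside a positive control, incubate 24 hr, add luciferase detection reagent, wait 30 min at room temperature, read luminescence.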

The nature of assay [16]: qHTS assay to identify small molecule antagonists of the sonic hedgehog signaling (Shh) pathway (AID 1259369; calls by dose curve; further: nearly all actives have a fitted effect of over 45% in size; further: potency means the concentration at half of the fitted maximal effect). The procedure, abridged:
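Inhibition of Shh signalling is measured as reduced Gli1-response-element firefly luciferase output in an NIH/3T3-derived stable reporter clone stimulated with conditioned medium for 24hr.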

Assay [17] in a line: qHTS RealTime-Glo MT Cell Viability Assay in HepG2 cells - 0 hour (AID 1224889). Further: nearly all actives have a fitted effect of over 50% in size. The procedure, abridged: as §3
The target in assay [18] is Estrogen receptor (Homo sapiens) (UniProt P03372). In words: qHTS assay to identify small molecule antagonists of the estrogen receptor alpha (ER-alpha) signaling pathway using the BG1 cell line in the presence of 0.1 nM 17-beta-estradiol (AID 1259244). Further: nearly all actives have a fitted effect of over 50% in size. The procedure, abridged: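 After 5 days in hormone-depleted medium (charcoal-stripped serum, no phenol red), VM7Luc4E2 cells were seeded, incubated 24 h, then co-treated with compound and 0.1 nM (final) estradiol for 22 h before luminescence detection.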

Assay [19] in a line: qHTS assay to identify small molecule phospholipidosis (PLD) inducers (AID 1259344; active means well fitted curve in the direction sought with a large enough effect; an effect the other way counts as inactive or inconclusive). The method in brief:
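HepG2 cells grown on collagen I take up LipidTOX Red while exposed to compound for 24 h; after fixation they are imaged at 20x and pit metrics are extracted.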

Assay [20] concerns the target Androgen receptor (Homo sapiens) (UniProt P10275). In words: qHTS assay to identify small molecule antagonists of the androgen receptor (AR) signaling pathway using the MDA cell line in the presence of 0.5 nM R1881 (AID 1259243). Further: nearly all actives have a fitted effect of over 50% in size. Further: potency means the concentration at half of the fitted maximal effect. The method in brief:
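Steps: seed MDA-kb2 cells, incubate 5 hr at 37C; pin-transfer compounds in DMSO; add R1881 to 0.5 nM final; incubate 16 hr; add ONE-Glo, wait 30 min at room temperature; read luminescence.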

Several values for one entry are separate records, joined by “and”; a condition that tells them apart may be missing. Equal entries are not always repeated. A number with no mark means an inactive call. Results filed as inconclusive are left out. Activity calls are given as the source filed them. Unless noted, the call rests on the fitted dose curve; in most records, active means well fitted curve in the direction sought with a large enough effect in the repeat runs; inconclusive means weak or mixed curves; inactive means no such curve, though single readings can be large; an effect the other way counts as inactive or inconclusive.
On the % scale 0 is the no-effect control and ±100 the full control effect.

Sequence of Estrogen receptor (Homo sapiens) (P03372 whole entry, looked up): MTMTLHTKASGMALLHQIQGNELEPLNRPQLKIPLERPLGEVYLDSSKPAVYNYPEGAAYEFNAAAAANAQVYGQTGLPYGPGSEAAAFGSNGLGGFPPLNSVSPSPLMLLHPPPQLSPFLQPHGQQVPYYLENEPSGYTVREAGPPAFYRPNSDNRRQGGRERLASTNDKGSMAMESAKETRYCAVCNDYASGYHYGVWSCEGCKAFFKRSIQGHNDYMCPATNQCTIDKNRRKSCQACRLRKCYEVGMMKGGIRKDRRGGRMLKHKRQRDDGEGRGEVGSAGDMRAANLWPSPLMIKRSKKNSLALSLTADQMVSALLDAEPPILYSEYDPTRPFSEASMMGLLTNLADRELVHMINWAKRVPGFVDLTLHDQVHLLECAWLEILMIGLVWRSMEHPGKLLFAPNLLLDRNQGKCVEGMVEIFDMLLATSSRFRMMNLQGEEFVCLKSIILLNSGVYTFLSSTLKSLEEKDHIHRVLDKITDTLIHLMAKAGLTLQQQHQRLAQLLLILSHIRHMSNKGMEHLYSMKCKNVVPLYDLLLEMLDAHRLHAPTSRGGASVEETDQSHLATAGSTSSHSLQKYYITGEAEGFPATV
Sequence of Androgen receptor (Homo sapiens) (P10275 whole entry, looked up): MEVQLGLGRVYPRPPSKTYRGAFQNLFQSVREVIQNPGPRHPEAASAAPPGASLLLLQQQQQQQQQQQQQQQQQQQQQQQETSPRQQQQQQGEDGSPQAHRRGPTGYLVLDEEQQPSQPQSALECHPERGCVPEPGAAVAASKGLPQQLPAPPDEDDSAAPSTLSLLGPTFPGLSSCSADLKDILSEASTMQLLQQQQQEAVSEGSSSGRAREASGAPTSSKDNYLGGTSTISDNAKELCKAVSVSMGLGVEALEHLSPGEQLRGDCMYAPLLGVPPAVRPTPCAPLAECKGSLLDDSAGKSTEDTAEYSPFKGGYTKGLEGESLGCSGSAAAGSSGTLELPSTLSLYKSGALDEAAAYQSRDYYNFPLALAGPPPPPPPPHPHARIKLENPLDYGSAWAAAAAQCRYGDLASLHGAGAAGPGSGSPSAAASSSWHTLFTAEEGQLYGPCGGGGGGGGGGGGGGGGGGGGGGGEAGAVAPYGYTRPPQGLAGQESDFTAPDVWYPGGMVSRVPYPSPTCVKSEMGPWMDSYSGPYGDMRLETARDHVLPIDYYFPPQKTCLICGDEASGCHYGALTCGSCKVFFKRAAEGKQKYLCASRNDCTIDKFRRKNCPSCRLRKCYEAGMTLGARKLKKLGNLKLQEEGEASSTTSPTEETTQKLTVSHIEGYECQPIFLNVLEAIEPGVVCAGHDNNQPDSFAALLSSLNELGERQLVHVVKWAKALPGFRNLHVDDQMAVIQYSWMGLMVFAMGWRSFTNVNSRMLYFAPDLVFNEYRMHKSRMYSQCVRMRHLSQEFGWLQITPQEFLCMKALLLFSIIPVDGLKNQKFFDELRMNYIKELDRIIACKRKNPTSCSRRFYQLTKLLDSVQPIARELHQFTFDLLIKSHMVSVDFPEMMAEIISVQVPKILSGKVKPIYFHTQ

For the compound `CN(C)CCCN1c2ccccc2CCc2ccccc21`, the Potency result in [1], in assay [3], in assay [4], in [5], in [6] and in [7] was “inactive” each time. Moreover, the Potency entry in [8], in assay [9], in assay [10], in assay [11], in assay [12] and in [13] was “inactive” each time. Moreover, the Potency result in [14] and in assay [15] was “inactive” throughout. The Potency in [2] is 54.9 µM (active); in [16], 8.63 µM (active) and 4.73 µM (active).

On to `CN1CN(C)CN(C)C1`, for which the Potency entry in assay [1], in [2], in assay [3], in assay [4], in assay [5] and in assay [6] was “inactive” throughout. For the same compound, the Potency result in assay [7], in assay [17], in [9], in assay [10], in assay [18] and in [11] was “inactive” each time. Besides, the Potency entry in assay [12], in [13], in assay [14], in [15] and in assay [16] was “inactive” throughout.

Turning to `CCC(=O)CC(C)CC` (configuration not stated), the cytotoxicity in [1] was 11.3% [at 0.29 µM]. Besides, the cytotoxicity increase is 8.4% [at 0.29 µM] in assay [2] and 19.1% [at 0.29 µM] in assay [3]. Further, the activity change, negative = cytotoxic in assay [4] was 0.759% [at 0.29 µM]. The activity change, negative = cytotoxicity is -3.03% [at 0.29 µM] in [5], 3.45% [at 0.29 µM] in assay [6], 5.37% [at 0.29 µM] in assay [17] and 3.99% [at 0.349 µM] in assay [12]. Besides, the activity change in assay [7] was 10.7% [at 0.29 µM, hits give high values]; in [15] it was -0.87% [at 0.349 µM, hits give high values]. The values for the viability change, negative = cytotoxic in assay [10], in assay [13] and in assay [14] were 2.57% [at 0.349 µM], 4% [at 0.349 µM] and 2.54% [at 0.349 µM], respectively. The activity change, negative = inhibition in [18] was 2.34% [at 0.349 µM].

With `Cc1cccc(C)c1NC(=O)CN1CCN(CCCC(c2ccc(F)cc2)c2ccc(F)cc2)CC1`, the Potency result in assay [1], in [3], in assay [17], in assay [9], in [11] and in assay [12] was “inactive” throughout. Further, the Potency result in [15] was “inactive”. Further, the Potency in assay [2] is 23.9 µM (active); in assay [4], 21.3 µM (active); in assay [5], 10.7 µM (active); in [6] it was 10.7 µM (active); in assay [8], 16.9 µM (active).

With `c1cc2c3c(c1)ccc1cccc(c13)C2`, the Potency entry in assay [1], in assay [2], in [4], in assay [5], in [6] and in assay [17] was “inactive” in each case. The Potency entry in assay [8], in assay [9], in [10], in assay [11], in assay [14] and in [15] was “inactive” throughout. Further, the Potency in [3] was 56.1 µM (active).

Regarding `Brc1ccccc1-c1ccccc1`, the Potency result in assay [1], in assay [3], in assay [4], in assay [5], in [17] and in assay [9] was “inactive” in each case. Moreover, the Potency result in [10], in [19], in [12], in assay [13], in assay [15] and in assay [16] was “inactive” in each case. For the same compound, the Potency in [2] is 46.3 µM (active).

For the compound `C[C@@H]1CC[C@H]2C(C)(C)[C@H]3C[C@@]12CC[C@@]3(C)O`, the Potency result in [1], in assay [4], in assay [17], in assay [8], in assay [9] and in assay [10] was “inactive” in each case. In addition, the Potency entry in [20], in assay [18], in assay [11], in assay [12], in [13] and in [14] was “inactive” throughout. The Potency entry in assay [15] and in assay [16] was “inactive” each time. In addition, the Potency in assay [2] was 54.9 µM (active); in assay [3], 43.6 µM (active); in assay [7], 43.6 µM (active).

As for `CCCN(CCc1cccs1)[C@H]1CCc2c(O)cccc2C1`, the Potency result in assay [1], in [3], in [4], in assay [17], in assay [9] and in assay [10] was “inactive” throughout. Moreover, the Potency result in [19], in [11], in [13], in [14] and in assay [15] was “inactive” in each case. The Potency was 23.9 µM (active) in assay [2], 7.56 µM (active) in assay [5], 15.1 µM (active) in [6] and 26.6 µM (active) in assay [20].
